Experimental data from PubChem BioAssay (NCI).
Values joined by “and” are separate entries in the source; they are usually repeats but may differ in a detail not shown here. Equal entries are not always repeated. Compounds without any hit were thinned out: in the full panel of roughly 83,000, 20% have a hit.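 Assay: single dose, 48 h. Readout: percent growth (0 = no net growth; negative = cell death). Active: <10.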 Active and inactive are the calls of the source.

What was measured:
Test in all cases: NCI-60 one-dose screen, 48 h (100 = growth as untreated, 0 = no growth, -100 = all killed)
Conditions in all cases: 10 µM unless noted
MOLT-4 leukemia = test system: MOLT-4 leukemia
SR leukemia = test system: SR leukemia
RPMI-8226 leukemia = test system: RPMI-8226 leukemia
OVCAR-8 ovarian = test system: OVCAR-8 ovarian
OVCAR-5 ovarian = test system: OVCAR-5 ovarian
OVCAR-4 ovarian = test system: OVCAR-4 ovarian
SK-OV-3 ovarian = test system: SK-OV-3 ovarian
IGROV1 ovarian = test system: IGROV1 ovarian
OVCAR-3 ovarian = test system: OVCAR-3 ovarian
HS 578T breast = test system: HS 578T breast
NCI/ADR-RES ovarian = test system: NCI/ADR-RES ovarian
T-47D breast = test system: T-47D breast
BT-549 breast = test system: BT-549 breast
MDA-MB-435 melanoma = test system: MDA-MB-435 melanoma
SW-620 colon = test system: SW-620 colon
MCF7 breast = test system: MCF7 breast
HCT-116 colon = test system: HCT-116 colon
HCC-2998 colon = test system: HCC-2998 colon
KM12 colon = test system: KM12 colon

Row | SMILES | growth (MOLT-4 leukemia) | growth (SR leukemia) | growth (RPMI-8226 leukemia) | growth (OVCAR-8 ovarian) | growth (OVCAR-5 ovarian) | growth (OVCAR-4 ovarian) | growth (SK-OV-3 ovarian) | growth (IGROV1 ovarian) | growth (OVCAR-3 ovarian) | growth (HS 578T breast) | growth (NCI/ADR-RES ovarian) | growth (T-47D breast) | growth (BT-549 breast) | growth (MDA-MB-435 melanoma) | growth (SW-620 colon) | growth (MCF7 breast) | growth (HCT-116 colon) | growth (HCC-2998 colon) | growth (KM12 colon)
1 | CCN1C(=O)NC(=O)C(C)(N2C(=O)c3c(F)c(F)c(F)c(F)c3C2=O)C1=O (configuration not stated) | -51.3% (active) | -64.6% (active) | 2.56% (active) | 3.31% (active) | 42.7% (inactive) | 1.91% (active) | 96.9% (inactive) | -58.8% (active) | -89.9% (active) | 12.1% (inactive) | 17.9% (inactive) | 23.5% (inactive) | 35.9% (inactive) | 21.6% (inactive) | -77.9% (active) | 13.3% (inactive) | -38.8% (active) | 40.8% (inactive) | -59.7% (active)
2 | C=CCOC(=O)C(Br)CC (configuration not stated) | 102% (inactive) | 100% (inactive) | 112% (inactive) | 106% (inactive) | 113% (inactive) | 108% (inactive) | 105% (inactive) | 115% (inactive) | 105% (inactive) | 104% (inactive) | 107% (inactive) | 95.8% (inactive) | 111% (inactive) | 109% (inactive) | 104% (inactive) | 103% (inactive) | 104% (inactive) | 101% (inactive) | 112% (inactive)
3 | O=C(Cc1ccccc1)NC(O)C(Cl)(Cl)Cl (configuration not stated) | 96.1% (inactive) | 101% (inactive) | 104% (inactive) | 96.1% (inactive) | 111% (inactive) | 105% (inactive) | 106% (inactive) | 115% (inactive) | 124% (inactive) | 124% (inactive) | 107% (inactive) | 110% (inactive) | 96.8% (inactive) | 109% (inactive) | 117% (inactive) | 93.1% (inactive) | 107% (inactive) | 110% (inactive) | 119% (inactive)
4 | Cc1nnc([S-])o1.[Au+].c1ccc([PH+](c2ccccc2)c2ccccc2)cc1 | 38.6% (inactive) | 20.8% (inactive) | 17.2% (inactive) | 44.8% (inactive) | 110% (inactive) | 60.4% (inactive) | 111% (inactive) | 20.9% (inactive) | -61.4% (active) | 30.4% (inactive) | 99.6% (inactive) | 29.6% (inactive) | 34.1% (inactive) | 43.9% (inactive) | -11.8% (active) | 10.3% (inactive) | 21.6% (inactive) | 80.2% (inactive) | 74.2% (inactive)
5 | O=C(O)c1ccccc1N(CCO)CCCl | 98.3% (inactive) | 84.2% (inactive) | 103% (inactive) | 101% (inactive) | 92.3% (inactive) | 108% (inactive) | 108% (inactive) | 88.6% (inactive) | 111% (inactive) | 120% (inactive) | 95.1% (inactive) | 87.6% (inactive) | 95.9% (inactive) | 112% (inactive) | 107% (inactive) | 95.9% (inactive) | 95.3% (inactive) | 103% (inactive) | 103% (inactive)
6 | CCC1(NC(=O)c2cc(F)c(F)c(F)c2F)C(=O)NC(=O)N(C(C)C)C1=O (configuration not stated) | 55% (inactive) | -18.6% (active) | 107% (inactive) | 79.4% (inactive) | 109% (inactive) | 84.6% (inactive) | 150% (inactive) | -56.8% (active) | 138% (inactive) | 28.3% (inactive) | 105% (inactive) | 214% (inactive) | 72.9% (inactive) | 59.8% (inactive) | 62.7% (inactive) | 96.4% (inactive) | 99% (inactive) | -55.8% (active) | 139% (inactive)
7 | Cc1cc[n+](CCc2ccccc2)cc1 | 90.4% (inactive) and 101% (inactive) | 101% (inactive) | 115% (inactive) | 95.7% (inactive) and 99.1% (inactive) | 88.3% (inactive) and 116% (inactive) | 90.3% (inactive) and 104% (inactive) | 116% (inactive) and 115% (inactive) | 94.7% (inactive) and 82.5% (inactive) | 104% (inactive) and 118% (inactive) | 105% (inactive) | 91.2% (inactive) and 111% (inactive) | 95.4% (inactive) and 101% (inactive) | 104% (inactive) and 107% (inactive) | 102% (inactive) and 104% (inactive) | 101% (inactive) and 117% (inactive) | 101% (inactive) and 104% (inactive) | 91.2% (inactive) and 103% (inactive) | 85.8% (inactive) and 102% (inactive) | 105% (inactive) and 107% (inactive)
8 | Cc1ccc(S(=O)(=O)n2cc([C@@]3(O)C[C@H](CSC#N)OC3=O)c3ccccc32)cc1 | 7.16% (active) | 49% (inactive) | 16.3% (inactive) | 83.2% (inactive) | 83.9% (inactive) | 75.7% (inactive) | 99.6% (inactive) | 71.6% (inactive) | 54.8% (inactive) | 44.4% (inactive) | 82.2% (inactive) | 62.8% (inactive) | 70.9% (inactive) | 63.3% (inactive) | 36.1% (inactive) | 23.6% (inactive) | 45.6% (inactive) | 25.1% (inactive) | 68.7% (inactive)
9 | C[C@]12CC[C@H](O)C[C@@H]1CC[C@@H]1[C@@H]2CC[C@]2(C)OC(=O)CC[C@@H]12 | 113% (inactive) | 125% (inactive) | 102% (inactive) | 85.6% (inactive) | 93.7% (inactive) | 104% (inactive) | 85% (inactive) | 93.1% (inactive) | 99% (inactive) | 111% (inactive) | 101% (inactive) | 63.6% (inactive) | 88.2% (inactive) | 102% (inactive) | 115% (inactive) | 96.8% (inactive) | 88.6% (inactive) | 102% (inactive) | 92.5% (inactive)
10 | CC[C@H](C)[C@H](NC(=O)[C@H]1CCCCN1C)C(=O)N(C)[C@H](C[C@@H](OC(C)=O)c1nc(C(=O)N[C@@H](Cc2ccccc2)C[C@H](C)C(=O)O)cs1)C(C)C | 12.8% (inactive) | 2.65% (active) | 34.1% (inactive) | 21% (inactive) | 57.7% (inactive) | 52.6% (inactive) | 12.3% (inactive) | 30.2% (inactive) | -4.44% (active) | 25.3% (inactive) | 12.2% (inactive) | 70.5% (inactive) | -37.2% (active) | -10.9% (active) | 35.2% (inactive) | 14.6% (inactive) | 5.71% (active) | 13.7% (inactive) | 0.294% (active)
11 | CCCCCCCCCCCCCCCC[N+](C)(C)Cc1ccccc1 | -1.12% (active) and -55.3% (active) | 5.4% (active) and -55% (active) | -42.2% (active) and -50.1% (active) | 10.5% (inactive) | 24.7% (inactive) and -62.5% (active) | 3.33% (active) and -44.5% (active) | 31.6% (inactive) and -7.74% (active) | -71.5% (active) and -87.3% (active) | 1.73% (active) and -74% (active) | 8.98% (active) and -27.8% (active) | 82.4% (inactive) and 83.6% (inactive) | 7% (active) and -12% (active) | -0.798% (active) and -75.1% (active) | -58.7% (active) and -87.5% (active) | -6.91% (active) and -62.2% (active) | 2.3% (active) and -42.3% (active) | -53% (active) and -100% (active) | -56.7% (active) and -49.7% (active) | -81% (active) and -85.4% (active)
12 | C/C(=N/OC(=O)N(C)C)c1ccc(Cl)c(Cl)c1 | 86.3% (inactive) | 74.5% (inactive) | 89% (inactive) | 104% (inactive) | 100% (inactive) | 119% (inactive) | 116% (inactive) | 105% (inactive) | 113% (inactive) | 116% (inactive) | 106% (inactive) | 95.6% (inactive) | 125% (inactive) | 106% (inactive) |  | 97.3% (inactive) | 107% (inactive) | 109% (inactive) | 109% (inactive)
13 | Oc1ccccc1C=NCCN=Cc1ccccc1O.[Fe] | 30.7% (inactive) | 73.2% (inactive) | 88.6% (inactive) | 84.7% (inactive) | 118% (inactive) | 117% (inactive) | 101% (inactive) | 71.2% (inactive) | 112% (inactive) | 77.3% (inactive) | 104% (inactive) | 97.7% (inactive) | 110% (inactive) |  | 66.1% (inactive) | 70.4% (inactive) | 77% (inactive) |  | 93% (inactive)
14 | N#CC(N)c1ccccc1 (configuration not stated) | 108% (inactive) | 101% (inactive) | 99% (inactive) | 106% (inactive) | 101% (inactive) | 110% (inactive) | 115% (inactive) | 115% (inactive) | 106% (inactive) | 98.5% (inactive) | 108% (inactive) | 114% (inactive) | 96.3% (inactive) | 98.3% (inactive) |  | 111% (inactive) | 96.4% (inactive) | 113% (inactive) | 103% (inactive)
